The supplement of paper PMC12350171
Structures can show the parent of a compound that is named as a salt. Values without a mark were called inactive.

Legend:
Conditions in all cases: 20 µM
[1] = tested on: Haemophilus parainfluenzae; test: growth AUC normalised to DMSO control (fraction of control); higher = less growth inhibition, active = hit call of the paper
In short: (§1)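 Three biological replicates were carried out, with OD578 read hourly for 24 h. Before inoculation at a starting OD578 of 0.01, pathogens were passaged anaerobically twice; plates were pre-reduced mGAM containing 20 μM compound and 1% DMSO, sealed with breathable membranes, and the Haemophilus parainfluenzae medium carried added hemin and NAD. Area under each growth curve was calculated by the trapezoidal rule up to the exponential-to-stationary transition and normalised to DMSO controls on the same plate.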

[2] = tested on: Salmonella enterica typhimurium; test: as above
In short: as §1

[3] = tested on: Shigella flexneri; test: as above
In short: as §1

[4] = tested on: Vibrio cholerae; test: as above
In short: as §1

[5] = tested on: Yersinia pseudotuberculosis; test: as above
In short: as §1

[6] = tested on: P. vulgatus RND KO; test: growth AUC normalised to DMSO control (median) (fraction of control); higher = less growth inhibition, active = hit call of the paper
In short: (§2)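 Area under the growth curve, calculated by the trapezoidal rule up to entry into stationary phase, was normalised to vehicle wells on the same plate. Strains had been passaged twice overnight without oxygen and then grown in mGAM in 96-well plates from OD578 0.01, each with an approved-drug library compound at 20 μM in 1% DMSO. OD578 was read hourly over 24 h in an anaerobic incubator, and the median of three biological replicates is given.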

[7] = tested on: P. vulgatus WT; test: as above
In short: as §2

[8] = tested on: S. enterica typhimurium WT; test: as above
In short: as §2

[9] = tested on: S. enterica typhimurium tolC KO; test: as above
In short: as §2
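For growth AUC normalised to DMSO control (median) in this document: active when median AUC fell below 0.1.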

CN(C)C(=O)Oc1cc(OC(=O)N(C)C)cc(C(O)CNC(C)(C)C)c1 (configuration not stated) [Bambuterol hydrochloride]
growth AUC normalised to DMSO control [1]: 0.992
growth AUC normalised to DMSO control [2]: 1
growth AUC normalised to DMSO control [3]: 0.997
growth AUC normalised to DMSO control [4]: 1
growth AUC normalised to DMSO control [5]: 1.02
growth AUC normalised to DMSO control [6]: 1.05
growth AUC normalised to DMSO control [7]: 1.02
growth AUC normalised to DMSO control [8]: 1.01
growth AUC normalised to DMSO control [9]: 1.01

CN1CCC2(C)c3cc(O)ccc3N(C)C12 (single isomer, unassigned; (-)) [(-) Eseroline fumarate salt]
growth AUC normalised to DMSO control [1]: 1.02
growth AUC normalised to DMSO control [2]: 0.999
growth AUC normalised to DMSO control [3]: 1.01
growth AUC normalised to DMSO control [4]: 0.995
growth AUC normalised to DMSO control [5]: 1.01
growth AUC normalised to DMSO control [6]: 0.979
growth AUC normalised to DMSO control [7]: 0.999
growth AUC normalised to DMSO control [8]: 1.01
growth AUC normalised to DMSO control [9]: 0.999

O=[N+]([O-])O[C@H]1CO[C@H]2[C@@H]1OC[C@H]2O[N+](=O)[O-] [Isosorbide dinitrate]
growth AUC normalised to DMSO control [1]: 1.07
growth AUC normalised to DMSO control [2]: 1.03
growth AUC normalised to DMSO control [3]: 1.02
growth AUC normalised to DMSO control [4]: 1.09
growth AUC normalised to DMSO control [5]: 1.01
growth AUC normalised to DMSO control [6]: 0.94
growth AUC normalised to DMSO control [7]: 0.94
growth AUC normalised to DMSO control [8]: 0.996
growth AUC normalised to DMSO control [9]: 1.01

CC[N+]1(C)CCCC(OC(=O)C(O)(c2ccccc2)c2ccccc2)C1 (configuration not stated) [Pipenzolate bromide]
growth AUC normalised to DMSO control [1]: 0.996
growth AUC normalised to DMSO control [2]: 0.993
growth AUC normalised to DMSO control [3]: 0.977
growth AUC normalised to DMSO control [4]: 0.998
growth AUC normalised to DMSO control [5]: 1.01
growth AUC normalised to DMSO control [6]: 1
growth AUC normalised to DMSO control [7]: 1.02
growth AUC normalised to DMSO control [8]: 1
growth AUC normalised to DMSO control [9]: 0.999

O=[N+]([O-])O[C@@H]1CO[C@H]2[C@@H]1OC[C@@H]2O [Isosorbide mononitrate]
growth AUC normalised to DMSO control [1]: 1.05
growth AUC normalised to DMSO control [2]: 1.01
growth AUC normalised to DMSO control [3]: 1.03
growth AUC normalised to DMSO control [4]: 1.02
growth AUC normalised to DMSO control [5]: 1
growth AUC normalised to DMSO control [6]: 0.946
growth AUC normalised to DMSO control [7]: 0.958
growth AUC normalised to DMSO control [8]: 1
growth AUC normalised to DMSO control [9]: 0.99

CNC(=O)Oc1ccc2c(c1)[C@]1(C)CCN(C)[C@@H]1N2C [Eserine hemisulfate salt]
growth AUC normalised to DMSO control [1]: 0.975
growth AUC normalised to DMSO control [2]: 1.01
growth AUC normalised to DMSO control [3]: 1.02
growth AUC normalised to DMSO control [4]: 1.06
growth AUC normalised to DMSO control [5]: 0.97
growth AUC normalised to DMSO control [6]: 1.07
growth AUC normalised to DMSO control [7]: 1.06
growth AUC normalised to DMSO control [8]: 0.999
growth AUC normalised to DMSO control [9]: 0.993

CCCN1C[C@H](CSC)C[C@@H]2c3cccc4[nH]cc(c34)C[C@H]21 [Pergolide mesylate]
growth AUC normalised to DMSO control [1]: 1
growth AUC normalised to DMSO control [2]: 0.998
growth AUC normalised to DMSO control [3]: 0.959
growth AUC normalised to DMSO control [4]: 0.956
growth AUC normalised to DMSO control [5]: 1.01
growth AUC normalised to DMSO control [6]: 0.986
growth AUC normalised to DMSO control [7]: 0.956
growth AUC normalised to DMSO control [8]: 0.995
growth AUC normalised to DMSO control [9]: 0.974

CNCC(O)c1ccc(O)cc1 (configuration not stated) [Synephrine]
growth AUC normalised to DMSO control [1]: 1.04
growth AUC normalised to DMSO control [2]: 1.01
growth AUC normalised to DMSO control [3]: 1.05
growth AUC normalised to DMSO control [4]: 1.03
growth AUC normalised to DMSO control [5]: 1.01
growth AUC normalised to DMSO control [6]: 0.984
growth AUC normalised to DMSO control [7]: 0.984
growth AUC normalised to DMSO control [8]: 1
growth AUC normalised to DMSO control [9]: 0.999

C[C@]12CC[C@H](O)C[C@H]1CC[C@@H]1[C@@H]2CC[C@]2(C)[C@@H](C3=CC(=O)OC3)CC[C@]12O [Digitoxigenin]
growth AUC normalised to DMSO control [1]: 1
growth AUC normalised to DMSO control [2]: 1
growth AUC normalised to DMSO control [3]: 0.981
growth AUC normalised to DMSO control [4]: 0.973
growth AUC normalised to DMSO control [5]: 0.995
growth AUC normalised to DMSO control [6]: 0.989
growth AUC normalised to DMSO control [7]: 0.968
growth AUC normalised to DMSO control [8]: 0.995
growth AUC normalised to DMSO control [9]: 1

O=P1(N(CCCl)CCCl)NCCCO1 (configuration not stated) [Cyclophosphamide]
growth AUC normalised to DMSO control [1]: 1.04
growth AUC normalised to DMSO control [2]: 1.02
growth AUC normalised to DMSO control [3]: 1.01
growth AUC normalised to DMSO control [4]: 1.04
growth AUC normalised to DMSO control [5]: 1.01
growth AUC normalised to DMSO control [6]: 0.998
growth AUC normalised to DMSO control [7]: 1
growth AUC normalised to DMSO control [8]: 1.01
growth AUC normalised to DMSO control [9]: 0.997

C[CH2][Hg][S]c1ccccc1C(=O)[O-].[Na+] [Thimerosal]
growth AUC normalised to DMSO control [1]: 1.2
growth AUC normalised to DMSO control [2]: 0.932 (active)
growth AUC normalised to DMSO control [3]: 0.828 (active)
growth AUC normalised to DMSO control [4]: 0.935
growth AUC normalised to DMSO control [5]: 1
growth AUC normalised to DMSO control [6]: 0.0191 (active)
growth AUC normalised to DMSO control [7]: 0.341
growth AUC normalised to DMSO control [8]: 0.91
growth AUC normalised to DMSO control [9]: 0.956

CC(C)(C)NCC(O)c1cc(Cl)c(N)c(Cl)c1 (configuration not stated) [Clenbuterol hydrochloride]
growth AUC normalised to DMSO control [1]: 0.984
growth AUC normalised to DMSO control [2]: 0.958
growth AUC normalised to DMSO control [3]: 0.979
growth AUC normalised to DMSO control [4]: 0.992
growth AUC normalised to DMSO control [5]: 0.993
growth AUC normalised to DMSO control [6]: 0.981
growth AUC normalised to DMSO control [7]: 1.01
growth AUC normalised to DMSO control [8]: 1
growth AUC normalised to DMSO control [9]: 0.992

NCC(O)c1ccc(O)cc1 (configuration not stated) [Octopamine hydrochloride]
growth AUC normalised to DMSO control [1]: 1.03
growth AUC normalised to DMSO control [2]: 1
growth AUC normalised to DMSO control [3]: 0.999
growth AUC normalised to DMSO control [4]: 1.01
growth AUC normalised to DMSO control [5]: 1.02
growth AUC normalised to DMSO control [6]: 1.02
growth AUC normalised to DMSO control [7]: 1.03
growth AUC normalised to DMSO control [8]: 1
growth AUC normalised to DMSO control [9]: 1.03
